A short description of assay [1]: qHTS assay for small molecule agonists of the p53 signaling pathway (AID 651631; calls by dose curve; also: nearly all actives have a fitted effect of over 15% in size). In short, it runs like this: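 HCT-116 cells carrying a beta-lactamase reporter under p53 response elements were dosed with compound for 16 h at 37 °C. LiveBLAzer B/G FRET substrate was then added for 2 h at room temperature, and fluorescence intensity was read to detect pathway agonism.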
In general terms: In qHTS, concentration-response curves come from the screen itself.

Assay [2] in a line: qHTS assay for small molecules that induce genotoxicity in human embryonic kidney cells expressing luciferase-tagged ATAD5 (AID 651632). Also: nearly all actives have a fitted effect of over 15% in size. Put shortly: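 A rise in luciferase signal from ATAD5-tagged HEK293T cells marks genetic stress. Cells were exposed to compounds for 16 hr at 37C, 5% CO2, then luciferase was quantified after a 30 min room-temperature incubation with Amplite.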

Assay [3] is described as follows: qHTS assay for small molecule agonists of the p53 signaling pathway - cell viability (AID 651633; calls by dose curve;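 also: p53RE-bla HCT reporter cells with a stable beta-lactamase p53 reporter; nearly all actives have a fitted effect of over 30% in size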). In short, it runs like this:
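p53RE-bla cells, seeded at 4,000 per well and rested 5 h at 37 C/5% CO2, received compounds in DMSO for 16 h at 37 C. CellTiter-Glo was then added, and luminescence was read after 30 min at room temperature to gauge cytotoxicity.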

The nature of assay [4]: qHTS assay for small molecule disruptors of the mitochondrial membrane potential - cell viability (AID 720634; calls by dose curve;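 also: human HepG2 liver cancer cells; nearly all actives have a fitted effect of over 20% in size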). Put shortly: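 Cytotoxicity was quantified from ATP content by CellTiter-Glo luminescence in the same wells as the MMP dye read-out. HepG2 (2,000 cells/well) were plated overnight and exposed to compounds for 1 hr at 37 C.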
The nature of assay [5]: qHTS assay for small molecule disruptors of the mitochondrial membrane potential (AID 720635). Also: potency is read from the fitted curve at half-maximal effect. In short, it runs like this:
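HepG2 cells (2,000/well) attached overnight at 37C, then took compound for 1 hr at 37C, 5% CO2. Mito-MPS dye was added for 30 min; fluorescence was read at 490/535 nm (monomers) and 540/590 nm (aggregates).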

The nature of assay [6]: qHTS assay to test for compound auto fluorescence at 590 nm (red) in HepG2 cells (AID 720674). In short, it runs like this: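 Intrinsic compound fluorescence in the red window (Ex/Em 540/590 nm) is measured in attached HepG2 cells exposed for 1 hr, DMSO vehicle as baseline, benchmarked to Rose Bengal sodium.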
Assay [7] is described as follows: qHTS assay to test for compound auto fluorescence at 535 nm (green) in HepG2 cells (AID 720675).
Assay [8] is described as follows: qHTS assay to test for compound auto fluorescence at 460 nm (blue) in HEK293 cells (AID 720678). Put shortly: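 Cells were seeded and left to adhere for 4-5 hr at 37C. Compounds were then pin-transferred. After an overnight incubation at 37C under 5% CO2, intrinsic fluorescence at 405/460 nm was measured and referenced to triamterene.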
Assay [9] can be described thus: qHTS assay to test for compound auto fluorescence at 590 nm (red) in HEK293 cells (AID 720679). Put shortly:
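Each well held 2,000 HEK293 cells in medium containing 10% dialyzed FBS. Following 4-5 hr attachment at 37C, 23 nL test compound or DMSO was added; plates sat overnight, and red fluorescence (540/590nm) was recorded.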

A short description of assay [10]: qHTS assay to test for compound auto fluorescence at 460 nm (blue) in HEK293 cell free culture (AID 720681). In short, it runs like this:
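Test compounds were pinned into cell-free culture medium (DMEM with 10% FBS) and fluorescence was read directly at Ex/Em 405/460 nm. Signals were expressed as fluorescence equivalents of triamterene, with DMSO vehicle as control.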

The nature of assay [11]: qHTS assay to test for compound auto fluorescence at 535 nm (green) in HEK293 cell free culture (AID 720682). Put shortly: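 Green-label autofluorescence (485 nm excitation, 535 nm emission) measured on compound added to cell-free culture medium (DMEM, 10% FBS). Output is expressed relative to fluorescein.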
Assay [12] is described as follows: qHTS assay to test for compound auto fluorescence at 590 nm (red) in HepG2 cell free culture (AID 720684). In short, it runs like this:
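Readout: intrinsic compound fluorescence at 590 nm emission after 540 nm excitation, scaled to Rose Bengal sodium. Matrix was cell-free MEM with 10% FBS; DMSO vehicle wells served as control.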

Assay [13] can be described thus: qHTS assay to test for compound auto fluorescence at 460 nm (blue) in HepG2 cell free culture (AID 720685). In short, it runs like this:
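Cell-free plates of MEM plus 10% FBS received 23 nL compound or DMSO vehicle; blue-channel (405/460 nm) intensity scored against triamterene as reference fluorophore.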

Assay [14] is described as follows: qHTS assay to test for compound auto fluorescence at 535 nm (green) in HepG2 cell free culture (AID 720686).
A short description of assay [15]: qHTS assay to test for compound auto fluorescence at 460 nm (blue) in HepG2 cells (AID 720687). In short, it runs like this:
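Cells (2,000/well in MEM with 10% FBS) attached overnight at 37 C, then were exposed to compound or DMSO for 1 hr at 37 C, 5% CO2. Fluorescence read at Ex/Em 405/460 nm, expressed as triamterene-equivalent signal.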

A short description of assay [16]: qHTS assay for small molecules that induce genotoxicity in human embryonic kidney cells expressing luciferase-tagged ATAD5 - cell viability (AID 651634; calls by dose curve; also: nearly all actives have a fitted effect of over 25% in size). In short, it runs like this:
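Cytotoxicity counter-readout: after 15.5 hr compound treatment at 37C, live-cell protease activity in ATAD5-luciferase HEK293T cells measured by CellTiter-Fluor fluorescence, 30 min development at 37C.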

A short description of assay [17]: qHTS assay to test for compound auto fluorescence at 535 nm (green) in HEK293 cells (AID 720680).
A short description of assay [18]: qHTS assay to test for compound auto fluorescence at 590 nm (red) in HEK293 cell free culture (AID 720683). In short, it runs like this:
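Tox21 10K library compounds were pinned into cell-free DMEM with 10% FBS and fluorescence was read at excitation 540 nm. Activity is expressed as Rose Bengal sodium equivalency.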

For assay [19], the target named is Glucocorticoid receptor (Homo sapiens) (UniProt P04150). The assay is described as follows: qHTS assay to identify small molecule agonists of the glucocorticoid receptor (GR) signaling pathway (AID 720691; active = well fitted activation curve with a large enough effect in the signal ratio in the repeat runs, not every such curve was filed as active; the % refers to the signal ratio). As to conditions: GR-bla HeLa, beta-lactamase reporter ratio, 18 h; activation: at 62.4 µM (top of the series). Put shortly: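 Agonist-mode qHTS in HeLa cells stably expressing a glucocorticoid-response-element beta-lactamase reporter. Fluorescence intensity read with FRET substrate (2 h, room temperature) after 18 h compound treatment at 37 C.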

The target is the same in assay [20]. The assay can be described thus: qHTS assay to identify small molecule antagonists of the glucocorticoid receptor (GR) signaling pathway (AID 720692; active = well fitted inhibition curve with a large enough effect in the signal ratio in the repeat runs, not every such curve was filed as active; the % refers to the signal ratio). In short, it runs like this:
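Inhibition of dexamethasone-driven (5 nM final) beta-lactamase expression was measured in GRE-reporter HeLa cells over 18 h at 37C. Fluorescence was read after 2 h with the B/G FRET substrate at room temperature.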

SMILES strings stand for the structures. Results filed as inconclusive are left out. Active and inactive are the calls of the source. Unless noted, calls follow the shape of the dose curve; as a rule, active = well fitted curve in the direction sought with a large enough effect in the repeat runs; inconclusive = weak or mixed curves; inactive = no such curve, though single readings can be large; an effect the other way counts as inactive or inconclusive.

Chain of Glucocorticoid receptor (Homo sapiens) (P04150 whole entry, looked up): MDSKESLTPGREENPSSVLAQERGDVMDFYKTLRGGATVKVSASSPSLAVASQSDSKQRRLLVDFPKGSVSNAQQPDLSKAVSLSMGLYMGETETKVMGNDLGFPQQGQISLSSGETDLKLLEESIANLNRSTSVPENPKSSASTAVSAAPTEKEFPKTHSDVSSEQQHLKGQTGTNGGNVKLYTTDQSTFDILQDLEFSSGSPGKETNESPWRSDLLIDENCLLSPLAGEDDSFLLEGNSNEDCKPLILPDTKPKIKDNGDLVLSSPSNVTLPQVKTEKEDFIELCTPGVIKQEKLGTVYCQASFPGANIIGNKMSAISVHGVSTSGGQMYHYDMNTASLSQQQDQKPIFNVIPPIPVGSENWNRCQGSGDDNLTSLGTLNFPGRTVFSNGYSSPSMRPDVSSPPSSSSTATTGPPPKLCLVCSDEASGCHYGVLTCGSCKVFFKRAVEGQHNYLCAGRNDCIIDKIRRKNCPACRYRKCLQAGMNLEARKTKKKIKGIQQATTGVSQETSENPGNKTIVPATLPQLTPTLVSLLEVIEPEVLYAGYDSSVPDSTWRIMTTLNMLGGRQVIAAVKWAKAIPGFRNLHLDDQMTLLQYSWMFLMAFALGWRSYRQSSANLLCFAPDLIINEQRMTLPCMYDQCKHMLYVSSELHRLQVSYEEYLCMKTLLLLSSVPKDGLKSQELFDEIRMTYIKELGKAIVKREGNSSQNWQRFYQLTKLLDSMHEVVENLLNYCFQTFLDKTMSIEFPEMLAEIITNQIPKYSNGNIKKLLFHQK

With `O=C=NCCCCCCN=C=O`, the Potency entry in assay [1], in assay [3], in assay [4] and in [5] was “inactive” throughout. Also, the outcome in assay [2], in assay [6], in [7], in [8], in assay [9] and in assay [10] was inactive. Besides, the compound was called inactive in [11], in [12], in [13], in assay [14] and in [15].
On to `O=c1[nH]nnc2ccccc12`, for which the Potency entry in [1], in [3], in assay [16], in assay [4] and in assay [5] was “inactive” throughout. Also, the result in assay [2], in assay [6], in assay [7], in [8], in assay [9] and in assay [17] was inactive. The result in assay [10], in assay [11], in assay [18], in assay [12], in [13] and in assay [14] was inactive. The result in [15] was inactive.
For `CC1=C(C)S(=O)(=O)CCS1(=O)=O`, the Potency result in assay [1], in assay [3], in assay [16], in assay [4], in assay [19] and in assay [20] was “inactive” each time. For the same compound, the result in assay [2], in assay [6], in assay [7], in [8], in assay [9] and in [17] was inactive. Besides, the result in assay [11], in assay [12], in assay [13], in assay [14] and in assay [15] was inactive.
Consider `N[C@@H](Cc1cc(I)c(Oc2cc(I)c(O)c(I)c2)c(I)c1)C(=O)O`, for which the Potency result in [1], in assay [3], in assay [16], in [4] and in assay [19] was “inactive” throughout. Also, the result in assay [2], in assay [6], in assay [7], in [8], in assay [9] and in [17] was inactive. For the same compound, the compound was called inactive in [10], in assay [11], in assay [18], in [12], in assay [14] and in assay [15].
As to `c1ccc(OCCOc2ccccc2)cc1`, the Potency result in [1], in [3], in assay [16], in assay [4], in assay [19] and in [20] was “inactive” in each case. Besides, the call in assay [2], in [7], in assay [8], in [9], in [10] and in [11] was inactive. For the same compound, the call in assay [18], in [12], in assay [13], in [14] and in assay [15] was inactive. Further, in [5], the Potency was 24.3 µM (active).
Consider `CCCCCCCCCCCCCCCO`, for which the Potency entry in [1], in [3] and in [16] was “inactive” in each case. For the same compound, the outcome in [2], in assay [7], in assay [8], in [9], in assay [10] and in [11] was inactive. Moreover, the compound was classed as inactive in [18], in assay [12], in [13], in [14] and in assay [15].
As to `Cc1ccc(N(C)C)cc1`, the Potency result in assay [1], in assay [3], in assay [16], in assay [4], in [5] and in assay [19] was “inactive” each time. Also, in [20], the Potency result is “inactive”. The compound was called inactive in assay [2], in assay [6], in assay [7], in assay [8], in [9] and in assay [11]. Moreover, the result in assay [18], in assay [12], in assay [13], in [14] and in [15] was inactive.
For `CCCCCC(N)=O`, the Potency result in [1], in assay [3], in assay [4] and in [5] was “inactive” in each case. The compound was called inactive in assay [2], in assay [6], in assay [7], in assay [8], in assay [9] and in [17]. Also, the compound was classed as inactive in [11], in assay [18], in assay [12], in [13], in assay [14] and in assay [15].

The values are drawn from PubChem BioAssay (Tox21).
